Assay outcomes deposited in PubChem BioAssay by several laboratories.
Compounds with a hit are over-represented: about 2.7% of the library has one in this group of screens.
MITF TRPM1 inh: reduces MITF-dependent TRPM1 promoter luciferase signal | SK-MEL-5 TRPM1 promoter luciferase, 24 h | inhibition, % at 12.5 µM | hit rate 0.83% among 330,000;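 active = mean inhibition across replicates of 60% or more, whatever share of single replicates reaches that level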
KKLEB cytotox: CF airway cell cytotoxicity counter-screen; KKLEB CF airway cells viability, ATPlite luminescence, overnight; active compounds read low; cells stimulated with P. aeruginosa culture filtrate; activity change (cytotoxicity), % at 5 µM; hit rate 0.36% among 360,000;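 active = corrected activity change at or below -50% at 5 µM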
HIF-2a block: HIF-2a inhibition; 786-0 RCC cells HIF-2a reporter, luciferase luminescence, overnight; inhibition, % at 18.8 µM; hit rate 0.72% among 360,000; AID 624352;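 active = inhibition of the luminescence signal of 40% or more relative to plate controls, in a single-dose primary screen at 18.75 µM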
Shn3 inh set2: inhibitors of Schnurri-3 3'UTR reporter in osteoblasts; hit rate 0.52% among 360,000; Clone20 osteoblast Shn3 3'UTR firefly luciferase, 24 h; inhibition, % at 12.5 µM;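 active = mean inhibition of at least 75% with every replicate also reaching 75%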
Peg3 promoter: reduces Peg3 promoter-driven luciferase expression in HeLa; HeLa PEG-Prom luciferase reporter, luminescence, overnight; inhibition, % at 20 µM; hit rate 1.7% among 360,000; AID 588405;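 active = inhibition of at least 50% at 20 µM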
CF NFkB block: inhibitors of cystic fibrosis induced NF-kB; inhibition, % at 5 µM; KKLEB NF-kB-GFP reporter, PAF-induced, GFP fluorescence overnight; hit rate 0.86% among 360,000;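 active = at least 50% inhibition at 5 µM, scaled per plate between neutral and stimulator controls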;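 also: PAF is a Pseudomonas aeruginosa culture filtrate used as stimulus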
Mdm2 MdmX conf: confirmation of inhibitors of human Mdm2/MdmX interaction, set 2; shares compounds with HIF-2a block; SaOS-2 split-luciferase Mdm2/MdmX complementation, luminescence; inhibition, % at 8 µM; hit rate 99% among 740; AID 504601;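 active = mean inhibition of the luminescence signal across two replicates at or above 26 percent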
Target sequence (O15151 whole entry, looked up): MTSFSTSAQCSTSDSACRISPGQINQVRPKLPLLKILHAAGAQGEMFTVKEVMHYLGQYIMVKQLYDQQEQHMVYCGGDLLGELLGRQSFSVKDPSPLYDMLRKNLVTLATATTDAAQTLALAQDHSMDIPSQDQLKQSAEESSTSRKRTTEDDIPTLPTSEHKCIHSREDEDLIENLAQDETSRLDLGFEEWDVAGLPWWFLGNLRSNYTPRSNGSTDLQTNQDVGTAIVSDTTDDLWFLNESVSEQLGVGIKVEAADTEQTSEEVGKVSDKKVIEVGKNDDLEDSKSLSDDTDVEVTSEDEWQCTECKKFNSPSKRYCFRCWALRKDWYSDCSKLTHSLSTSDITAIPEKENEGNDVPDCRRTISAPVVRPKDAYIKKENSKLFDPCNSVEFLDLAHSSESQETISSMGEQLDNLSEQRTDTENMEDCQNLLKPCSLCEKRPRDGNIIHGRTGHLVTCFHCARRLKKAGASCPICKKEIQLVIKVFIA
Target sequence (Q00987 whole entry, looked up): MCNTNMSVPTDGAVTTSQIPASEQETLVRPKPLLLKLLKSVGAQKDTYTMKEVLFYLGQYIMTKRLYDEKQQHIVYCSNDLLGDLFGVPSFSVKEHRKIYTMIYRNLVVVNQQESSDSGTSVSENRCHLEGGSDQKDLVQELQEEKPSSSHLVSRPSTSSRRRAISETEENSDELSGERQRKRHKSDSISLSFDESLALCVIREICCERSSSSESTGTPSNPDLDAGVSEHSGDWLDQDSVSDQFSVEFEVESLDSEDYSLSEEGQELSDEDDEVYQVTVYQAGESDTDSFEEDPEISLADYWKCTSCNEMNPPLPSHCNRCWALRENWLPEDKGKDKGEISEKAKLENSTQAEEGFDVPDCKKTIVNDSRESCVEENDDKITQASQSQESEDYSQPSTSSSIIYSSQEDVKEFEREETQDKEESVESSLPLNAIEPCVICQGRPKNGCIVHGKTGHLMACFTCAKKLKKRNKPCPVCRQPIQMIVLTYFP
HIF-2a conf: confirmation of HIF-2a inhibitors; shares compounds with HIF-2a block; hit rate 56% among 1,800; AID 651580; inhibition, % at 18.8 µM; 786-0 RCC cells, HIF-2a luciferase reporter luminescence, overnight;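 active = mean inhibition across four replicates of at least 40 percent at the single tested concentration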
HIF-1a counter: counter-screen for HIF-2a inhibitors: HIF-1a inhibition in MiaPaCa-2 cells. shares compounds with HIF-2a block. MiaPaCa-2 HIF-1a luciferase reporter, desferoxamine, overnight. inhibition, % at 18.8 µM. hit rate 72% among 1,800. AID 651589;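 active = mean inhibition of the reporter signal across four replicates at the single tested dose of 50% or more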
Large screens that a line does not name were inactive (follow-up assays come after a bar, where shown).

CCOC(=O)c1ccc(Oc2nc(NC(C)(C)C)nc(N(C)C)n2)cc1	HIF-2a block 44 | HIF-2a conf 50 | HIF-1a counter inactive
O=C(CN1C(=O)c2ccccc2S1(=O)=O)c1ccc(F)cc1	HIF-2a block 57.4, Peg3 promoter 57.5 | HIF-2a conf 64.1 | HIF-1a counter 59.3
COc1ccccc1CCNS(=O)(=O)c1cc2c3c(c1)CCN3C(=O)CC2	none
N#C/C(=C/c1cn(-c2ccccc2)nc1-c1cccc(S(=O)(=O)N2CCCC2)c1)C(=O)NCc1ccco1	none
COc1ccc(C=CC(=O)c2ccc(OC)c(OC)c2O)cc1OC	none
NC1=NC[C@H](CC2CCCCC2)N1CCc1cc(C(F)(F)F)cc(C(F)(F)F)c1	HIF-2a block 97.6, Peg3 promoter 101.2 | Mdm2 MdmX conf 99.7 | HIF-2a conf inactive | HIF-1a counter 106.0
O=C(NC1CCCC1)C(c1ccccc1)n1c(CSCCOc2ccccc2)nc2ccccc21 (centres undefined)	HIF-2a block 65 (no result: MITF TRPM1 inh, KKLEB cytotox, Shn3 inh set2, Peg3 promoter, CF NFkB block) | HIF-2a conf 79 | HIF-1a counter 66
COc1ccc(C(CC(=O)c2ccc(C)cc2)C(C#N)C#N)cc1OC (centres undefined)	KKLEB cytotox -89, HIF-2a block 56, Peg3 promoter 93, CF NFkB block 102 | HIF-2a conf inactive | HIF-1a counter 105
CCN(C(=O)Cn1c(=O)oc2ccccc21)c1ccc(C)c(C)c1	none
CCCCC(NC(=O)CCc1c(C)c2cc3c4c(oc3c(C)c2oc1=O)CCCC4)C(=O)O (centres undefined)	HIF-2a block 53 | HIF-2a conf 55 | HIF-1a counter inactive
CC1=C(CO)C(=O)OC([C@@H](C)C2CC[C@H]3C4C[C@H]5O[C@]56[C@@H](O)C=CC(=O)[C@]6(C)C4CC[C@]23C)C1 (some centres undefined)	MITF TRPM1 inh 106, HIF-2a block 94, Shn3 inh set2 98, Peg3 promoter 109, CF NFkB block 85 | HIF-2a conf 97 | HIF-1a counter 107
O=C(O)/C=C/C(=O)c1ccc2c(c1)CCc1ccccc1-2	HIF-2a block 49.6, Peg3 promoter 99.7, CF NFkB block 64.1 (no result: MITF TRPM1 inh) | HIF-2a conf 57.1 | HIF-1a counter 102.7
Cc1ccc(CNC(=O)C2CCCN2C(=O)Nc2ccccc2)cc1 (centres undefined)	none
Cn1cncc1C#Cc1c(C=O)[nH]c2ccccc12	MITF TRPM1 inh 62, HIF-2a block 43 | HIF-2a conf inactive | HIF-1a counter 88
NS(=O)(=O)c1ccc(CCN2C(=O)/C(=C\c3ccc(Cl)cc3)SC2=S)cc1	HIF-2a block 42, Peg3 promoter 83 | Mdm2 MdmX conf 103
CC(=O)SC(C[N+](=O)[O-])c1cn(C(C)=O)c2ccccc12 (centres undefined)	MITF TRPM1 inh 106, HIF-2a block 46, Peg3 promoter 106 | HIF-2a conf 96 | HIF-1a counter 86
ON=C1c2ccccc2-c2ccc(O)cc21	none
CC(C)CC(NC(=O)OCc1ccccc1)C(=O)NC(Cc1ccccc1)C(=O)CCl (centres undefined)	MITF TRPM1 inh 114.0, HIF-2a block 47.8, Peg3 promoter 93.0 | HIF-2a conf 73.0 | HIF-1a counter 87.3
COc1cc(C2C3=C(COC3=O)Oc3cc4c(cc32)OCO4)ccc1OC(C)=O (centres undefined)	none
COc1ccccc1N(CC(=O)Nc1ccc(Br)cc1F)S(=O)(=O)c1cccs1	none
CC(C)=CCSc1nnc([C@@H](NC(=O)OC(C)(C)C)C(C)C)o1	none
COc1cccc(NC(=O)c2cc3c(=O)n4ccccc4nc3n(CC(C)C)c2=N)c1	none | Mdm2 MdmX conf 35.8
